Data published in PubChem BioAssay (EPA / NIEHS).
Calls of active or inactive are those of the source. How the source made its calls: active means hit-call score of the fitted dose curve at least 0.9, where 1 is the maximum; inactive means score below 0.9.

How the values were obtained:
Conditions in all cases: mRNA level, 48 h; actives raise or lower the signal
[1] = read-out: Ezrin (EZR), EZR (gene 7430); experiment: LTEA_HepaRG_EZR: Life Technologies and Expression Analysis (LTEA) Assay for Ezrin (EZR) using HepaRG (AID 2283491)
Outline: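 Read-out is EZR transcript level by qRT-PCR, normalized to three housekeeping genes and fitted bidirectionally against the DMSO control. Human HepaRG cells received test chemicals for 48 h at eight half-log concentrations up to 100 uM in 0.5% DMSO.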

[2] = read-out: Cytochrome P450 3A7 (Homo sapiens) (UniProt P24462); experiment: LTEA_HepaRG_CYP3A7: Life Technologies and Expression Analysis (LTEA) Assay for CYP3A7 using HepaRG (AID 2283492)
Outline: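 Differentiated HepaRG cells in serum-free induction medium exposed 48 h in duplicate to 8-point half-log series from 100 uM top in 0.5% DMSO. CYP3A7 mRNA by qRT-PCR, normalized to ACTB/GAPDH/POLR2A, bidirectional fit versus DMSO.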

[3] = read-out: CYP3A5 (gene 1577); experiment: LTEA_HepaRG_CYP3A5: Life Technologies and Expression Analysis (LTEA) Assay for CYP3A5 using HepaRG (AID 2283493)
Outline: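 HepaRG plated 48 h, switched to serum-free induction medium, chemicals added 48 h (max 100 uM, half-log, 0.5% DMSO). RNA isolated; CYP3A5 by TaqMan qRT-PCR. Gain/loss vs DMSO.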

[4] = read-out: Fatty Acid-Binding Protein 1 (FABP1), FABP1 (gene 2168); experiment: LTEA_HepaRG_FABP1: Life Technologies and Expression Analysis (LTEA) Assay for Fatty Acid-Binding Protein 1 (FABP1) using HepaRG (AID 2283494)
Outline: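 Differentiated human HepaRG cells exposed 48 h in serum-free induction medium to eight half-log concentrations up to 100 uM (0.5% DMSO), duplicate. FABP1 mRNA by qRT-PCR, normalised to ACTB, GAPDH, POLR2A; bidirectional fitting against DMSO.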

[5] = read-out: Cytochrome P450 4A22 (Homo sapiens) (UniProt Q5TCH4); experiment: LTEA_HepaRG_CYP4A22: Life Technologies and Expression Analysis (LTEA) Assay for Cytochrome P450 4A22 (CYP4A22) using HepaRG (AID 2283495)
Outline: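 Differentiated HepaRG cells in serum-free induction medium exposed 48 h in duplicate to eight half-log concentrations up to 100 uM in 0.5% DMSO. CYP4A22 mRNA quantified by TaqMan qRT-PCR, normalized to ACTB, GAPDH and POLR2A; bidirectional fit versus DMSO.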

[6] = read-out: Cytochrome P450 7A1 (Homo sapiens) (UniProt P22680); experiment: LTEA_HepaRG_CYP7A1: Life Technologies and Expression Analysis (LTEA) Assay for Cytochrome P450 7A1 (CYP7A1) using HepaRG (AID 2283496)
Outline: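 HepaRG cells plated 48 h, then switched to serum-free induction medium and exposed in duplicate for 48 h to 8-point half-log series from 100 uM in 0.5% DMSO. CYP7A1 mRNA by qRT-PCR (TaqMan), normalized to ACTB/GAPDH/POLR2A; bidirectional fit versus DMSO.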

[7] = read-out: Glutathione S-Transferase (GSTA2), GSTA2 (gene 2939); experiment: LTEA_HepaRG_GSTA2: Life Technologies and Expression Analysis (LTEA) Assay for Glutathione S-Transferase (GSTA2) using HepaRG (AID 2283497)
Outline: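 Differentiated human HepaRG cells were exposed in duplicate for 48 h in serum-free induction medium, 8 points from 100 uM top in half-log steps, 0.5% DMSO. GSTA2 mRNA was measured by TaqMan qRT-PCR, normalized to ACTB, GAPDH and POLR2A; bidirectional fit versus DMSO.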

[8] = read-out: growth arrest and DNA damage 45 (GADD45G), GADD45G (gene 10912); experiment: LTEA_HepaRG_GADD45G: Life Technologies and Expression Analysis (LTEA) Assay for growth arrest and DNA damage 45 (GADD45G) using HepaRG (AID 2283499)
Outline: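 Differentiated human HepaRG cells, 48 h post-plating, exposed 48 h in serum-free induction medium to 8 half-log concentrations (top 100 uM, 0.5% DMSO) in duplicate. GADD45G mRNA measured by Fluidigm TaqMan qRT-PCR, normalized to ACTB, GAPDH, POLR2A; bidirectional fit versus DMSO.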

[9] = read-out: Glutamate-cysteine ligase regulatory (GCLM), GCLM (gene 2730); experiment: LTEA_HepaRG_GCLM: Life Technologies and Expression Analysis (LTEA) Assay for Glutamate-cysteine ligase regulatory (GCLM) using HepaRG (AID 2283500)
Outline: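 Cells were plated, cultured 48 h, switched to serum-free induction medium, then dosed in duplicate for 48 h at eight half-log concentrations up to 100 uM. RNA was then profiled by qRT-PCR; gain or loss versus DMSO was fitted.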

[10] = read-out: Glutathione S-transferase M3 (GSTM3), GSTM3 (gene 2947); experiment: LTEA_HepaRG_GSTM3: Life Technologies and Expression Analysis (LTEA) Assay for Glutathione S-transferase M3 (GSTM3) using HepaRG (AID 2283501)
Outline: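 Differentiated human HepaRG cells were exposed in duplicate for 48 h in serum-free induction medium, 8 points from 100 uM top in half-log steps, 0.5% DMSO. GSTM3 mRNA was measured by TaqMan qRT-PCR, normalized to ACTB, GAPDH and POLR2A; bidirectional fit versus DMSO.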

[11] = read-out: Heat shock 70 kDa protein 1 (HSPA1A), gene 3303; experiment: LTEA_HepaRG_HSPA1A: Life Technologies and Expression Analysis (LTEA) Assay for Heat shock 70 kDa protein 1 (HSPA1A) using HepaRG (AID 2283502)
Outline: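 Readout is HSPA1A transcript level by microfluidic qRT-PCR, normalized to three housekeeping genes and analysed for gain or loss of signal relative to 0.5% DMSO. Human HepaRG cultures received test chemicals for 48 h at up to 100 uM.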

[12] = read-out: Hypoxia-inducible factor 1-alpha (Homo sapiens) (UniProt Q16665); experiment: LTEA_HepaRG_HIF1A: Life Technologies and Expression Analysis (LTEA) Assay for Hypoxia-inducible factor 1 (HIF1A) Trancription factor using HepaRG (AID 2283503)
Outline: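 Differentiated HepaRG cells in serum-free induction medium exposed 48 h, in duplicate, to 8-point half-log series from 100 uM in 0.5% DMSO. HIF1A mRNA measured by TaqMan qRT-PCR, normalized to ACTB/GAPDH/POLR2A, fitted bidirectionally versus DMSO.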

[13] = read-out: 3-Hydroxy-3-Methylglutaryl-CoA Synthase 2 (HMGCS2), HMGCS2 (gene 3158); experiment: LTEA_HepaRG_HMGCS2: Life Technologies and Expression Analysis (LTEA) Assay for 3-Hydroxy-3-Methylglutaryl-CoA Synthase 2 (HMGCS2) using HepaRG (AID 2283504)
Outline: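 Human HepaRG cells in serum-free induction medium were exposed in duplicate for 48 h to 8-point half-log series from 100 uM top in 0.5% DMSO. HMGCS2 mRNA measured by TaqMan qRT-PCR, normalised to ACTB, GAPDH, POLR2A; bidirectional fit versus DMSO.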

[14] = read-out: HGF (gene 3082); experiment: LTEA_HepaRG_HGF: Life Technologies and Expression Analysis (LTEA) Assay for Hepatocyte Growth Facto (HGF) using HepaRG (AID 2283505)
Outline: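 Differentiated HepaRG cells in serum-free induction medium exposed 48 h in duplicate, 8 half-log concentrations from 100 uM in 0.5% DMSO. HGF mRNA by qRT-PCR, normalised to ACTB, GAPDH, POLR2A; bidirectional fitting.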

[15] = read-out: Insulin Like Growth Factor 1 (IGF1), IGF1 (gene 3479); experiment: LTEA_HepaRG_IGF1: Life Technologies and Expression Analysis (LTEA) Assay for Insulin Like Growth Factor 1 (IGF1) using HepaRG (AID 2283506)
Outline: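 HepaRG, plated 48 h, then switched to serum-free induction media; test chemical 8-pt half-log from 100 uM (0.5% DMSO), duplicate, 48 h. Lysis in RLT, TaqMan qRT-PCR, norm. ACTB/GAPDH/POLR2A. Bidirectional fit vs DMSO.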

[16] = read-out: Intercellular Adhesion Molecule 1 (ICAM1), ICAM1 (gene 3383); experiment: LTEA_HepaRG_ICAM1: Life Technologies and Expression Analysis (LTEA) Assay for Intercellular Adhesion Molecule 1 (ICAM1) using HepaRG (AID 2283507)
Outline: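 Differentiated human HepaRG cells in serum-free induction medium exposed 48 h in duplicate to 8 half-log concentrations (top 100 uM, 0.5% DMSO). ICAM1 mRNA quantified by TaqMan qRT-PCR, normalized to ACTB, GAPDH and POLR2A; bidirectional fitting versus DMSO.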

[17] = read-out: Insulin-like growth factor-binding protein 1 (IGFBP1), IGFBP1 (gene 3484); experiment: LTEA_HepaRG_IGFBP1: Life Technologies and Expression Analysis (LTEA) Assay for Insulin-like growth factor-binding protein 1 (IGFBP1) using HepaRG (AID 2283508)
Outline: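 HepaRG cells, plated 48 h then switched to serum-free induction medium, exposed in duplicate for 48 h to 8-point half-log series from 100 uM in 0.5% DMSO. mRNA measured by qRT-PCR, normalized to ACTB/GAPDH/POLR2A; bidirectional fit versus DMSO.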

[18] = read-out: Interleukin 6 (IL6), IL6 (gene 3569); experiment: LTEA_HepaRG_IL6: Life Technologies and Expression Analysis (LTEA) Assay for Interleukin 6 (IL6) using HepaRG (AID 2283509)
Outline: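 HepaRG cells exposed in duplicate for 48 h to eight half-log concentrations, top 100 uM, in 0.5% DMSO serum-free induction medium. mRNA measured by qRT-PCR, normalized to ACTB, GAPDH and POLR2A. Bidirectional fit versus DMSO.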

[19] = read-out: Interleukin 6 Receptor (IL6R), IL6R (gene 3570); experiment: LTEA_HepaRG_IL6R: Life Technologies and Expression Analysis (LTEA) Assay for Interleukin 6 Receptor (IL6R) using HepaRG (AID 2283510)
Outline: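 Readout is IL6R transcript level by TaqMan qRT-PCR, normalized to three housekeeping genes and fitted bidirectionally against 0.5% DMSO controls. Human HepaRG cells received chemicals for 48 h in serum-free induction medium, highest concentration 100 uM.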

[20] = read-out: Glutamate-cysteine ligase catalytic (GCLC), GCLC (gene 2729); experiment: LTEA_HepaRG_GCLC: Life Technologies and Expression Analysis (LTEA) Assay for Glutamate-cysteine ligase catalytic (GCLC) using HepaRG (AID 2283498)
Outline: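 Differentiated HepaRG cells exposed 48 h in serum-free induction medium, eight-point half-log series topping at 100 uM in 0.5% DMSO, duplicates. GCLC mRNA by qRT-PCR normalized to ACTB, GAPDH and POLR2A, fitted bidirectionally versus DMSO.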

Measured: outcome

Chain of Cytochrome P450 3A7 (Homo sapiens) (P24462 whole entry, looked up): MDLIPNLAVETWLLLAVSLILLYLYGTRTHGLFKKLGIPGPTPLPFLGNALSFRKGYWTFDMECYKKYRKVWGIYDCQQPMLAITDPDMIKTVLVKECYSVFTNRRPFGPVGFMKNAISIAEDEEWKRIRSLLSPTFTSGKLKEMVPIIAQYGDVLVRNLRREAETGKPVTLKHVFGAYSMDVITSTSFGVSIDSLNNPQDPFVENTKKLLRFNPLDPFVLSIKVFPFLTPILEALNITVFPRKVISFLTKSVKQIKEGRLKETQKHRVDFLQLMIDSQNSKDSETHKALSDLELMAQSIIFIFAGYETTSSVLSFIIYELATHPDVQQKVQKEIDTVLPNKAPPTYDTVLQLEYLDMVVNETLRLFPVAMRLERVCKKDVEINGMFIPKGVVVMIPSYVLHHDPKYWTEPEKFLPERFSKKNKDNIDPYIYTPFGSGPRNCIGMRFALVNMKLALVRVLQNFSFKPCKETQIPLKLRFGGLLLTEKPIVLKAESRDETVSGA
Chain of Hypoxia-inducible factor 1-alpha (Homo sapiens) (Q16665 whole entry, looked up): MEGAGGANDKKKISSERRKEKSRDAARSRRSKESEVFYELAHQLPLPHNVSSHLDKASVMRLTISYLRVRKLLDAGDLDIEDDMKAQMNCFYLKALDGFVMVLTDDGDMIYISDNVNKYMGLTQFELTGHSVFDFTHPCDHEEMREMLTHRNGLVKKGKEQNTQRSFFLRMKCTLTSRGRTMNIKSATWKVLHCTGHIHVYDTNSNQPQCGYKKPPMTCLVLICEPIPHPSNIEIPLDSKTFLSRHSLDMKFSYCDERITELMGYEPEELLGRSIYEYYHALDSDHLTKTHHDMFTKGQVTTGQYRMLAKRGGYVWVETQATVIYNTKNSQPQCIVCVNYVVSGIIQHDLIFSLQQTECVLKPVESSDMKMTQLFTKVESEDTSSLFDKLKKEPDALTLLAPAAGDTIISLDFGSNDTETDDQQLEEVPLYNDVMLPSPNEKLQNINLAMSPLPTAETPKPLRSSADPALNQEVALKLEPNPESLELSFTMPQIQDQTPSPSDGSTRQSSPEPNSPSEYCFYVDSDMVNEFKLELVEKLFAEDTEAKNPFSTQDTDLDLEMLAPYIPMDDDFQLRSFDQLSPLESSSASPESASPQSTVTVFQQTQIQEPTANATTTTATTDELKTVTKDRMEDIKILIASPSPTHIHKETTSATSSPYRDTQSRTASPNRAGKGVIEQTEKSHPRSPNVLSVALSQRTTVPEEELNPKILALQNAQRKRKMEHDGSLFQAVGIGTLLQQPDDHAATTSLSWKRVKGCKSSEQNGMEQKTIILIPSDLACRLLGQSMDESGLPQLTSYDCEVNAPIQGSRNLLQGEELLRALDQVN

CC1=CC(=O)CC(C)(C)C1
not listed: [20]
inactive: all other assays above

COCCOCCOCCOC
not listed: [18]
inactive: all other assays above

CCCCCCCCO
not listed: [20]
inactive: all other assays above
